# Source: ChEMBL document CHEMBL5598561, “ASAP - In vitro binding kinetics” (2024)
# Biological target: Nonstructural protein 3 (Zika virus) (UniProt A0A024AXB9)
# Sequence (A0A024AXB9 as listed by the source): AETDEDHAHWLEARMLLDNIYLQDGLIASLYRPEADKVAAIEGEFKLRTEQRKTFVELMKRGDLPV
structure (smiles),measurement,setting,value
O=C(Nc1ccc2c(c1)CNC2)c1cc(F)cc2[nH]ncc12,pKD,"PRVABC59, Concentration 10.0 uM, Immobilization level 10000.0 pg/mm2, Rmax 50.0 pg/mm2, ka 86776.347 M-1s-1, kd 0.122 1/s",5.85
same,pKD,"PRVABC59, Concentration 10.0 uM, Immobilization level 12000.0 pg/mm2, Rmax 119.0 pg/mm2, ka 21922.372 M-1s-1, kd 0.021 1/s",6.01
same,pKD,"PRVABC59, Concentration 10.0 uM, Immobilization level 13000.0 pg/mm2, Rmax 93.0 pg/mm2, ka 46087.669 M-1s-1, kd 0.088 1/s",5.72
CC(=O)Nc1cc(Br)cc(C(=O)Nc2ccc3c(c2)CNC3)c1,pKD,"PRVABC59, Concentration 10.0 uM, Immobilization level 3900.0 pg/mm2, Rmax 40.0 pg/mm2, ka 607998.487 M-1s-1, kd 0.155 1/s",6.59
same,pKD,"PRVABC59, Concentration 10.0 uM, Immobilization level 4900.0 pg/mm2, Rmax 52.0 pg/mm2, ka 391367.264 M-1s-1, kd 0.17 1/s",6.36
same,pKD,"PRVABC59, Concentration 10.0 uM, Immobilization level 5500.0 pg/mm2, Rmax 55.0 pg/mm2, ka 425641.507 M-1s-1, kd 0.187 1/s",6.36
same,pKD,"PRVABC59, Concentration 10.0 uM, Immobilization level 10000.0 pg/mm2, Rmax 42.0 pg/mm2, ka 618288.109 M-1s-1, kd 0.171 1/s",6.56
same,pKD,"PRVABC59, Concentration 10.0 uM, Immobilization level 12000.0 pg/mm2, Rmax 74.0 pg/mm2, ka 318554.659 M-1s-1, kd 0.182 1/s",6.24
same,pKD,"PRVABC59, Concentration 10.0 uM, Immobilization level 13000.0 pg/mm2, Rmax 61.0 pg/mm2, ka 520517.585 M-1s-1, kd 0.161 1/s",6.51
NCc1ccc(NC(=O)c2cc(Cl)cc3[nH]ncc23)cc1,pKD,"PRVABC59, Concentration 10.0 uM, Immobilization level 3900.0 pg/mm2, Rmax 39.0 pg/mm2, ka 344993.29 M-1s-1, kd 2.713 1/s",5.11
same,pKD,"PRVABC59, Concentration 10.0 uM, Immobilization level 4900.0 pg/mm2, Rmax 52.0 pg/mm2, ka 210233.557 M-1s-1, kd 2.157 1/s",4.99
same,pKD,"PRVABC59, Concentration 10.0 uM, Immobilization level 5500.0 pg/mm2, Rmax 46.0 pg/mm2, ka 296422.165 M-1s-1, kd 2.251 1/s",5.12
same,pKD,"PRVABC59, Concentration 10.0 uM, Immobilization level 10000.0 pg/mm2, Rmax 40.0 pg/mm2, ka 241734.917 M-1s-1, kd 1.766 1/s",5.14
same,pKD,"PRVABC59, Concentration 10.0 uM, Immobilization level 12000.0 pg/mm2, Rmax 57.0 pg/mm2, ka 217368.509 M-1s-1, kd 1.551 1/s",5.15
same,pKD,"PRVABC59, Concentration 10.0 uM, Immobilization level 13000.0 pg/mm2, Rmax 45.0 pg/mm2, ka 247269.193 M-1s-1, kd 1.32 1/s",5.27
Cn1cc2cc(Cl)cc(C(=O)Nc3ccc4c(c3)CNC4)c2n1,pKD,"PRVABC59, Concentration 10.0 uM, Immobilization level 10000.0 pg/mm2, Rmax 16.0 pg/mm2, ka 983801.201 M-1s-1, kd 0.863 1/s",6.06
same,pKD,"PRVABC59, Concentration 10.0 uM, Immobilization level 12000.0 pg/mm2, Rmax 34.0 pg/mm2, ka 627028.403 M-1s-1, kd 0.493 1/s",6.1
same,pKD,"PRVABC59, Concentration 10.0 uM, Immobilization level 13000.0 pg/mm2, Rmax 25.0 pg/mm2, ka 951140.583 M-1s-1, kd 0.688 1/s",6.14
Cc1ccc2cc(Cl)cc(C(=O)Nc3ccc4c(c3)CNC4)c2n1,pKD,"PRVABC59, Concentration 10.0 uM, Immobilization level 10000.0 pg/mm2, Rmax 26.0 pg/mm2, ka 93254.644 M-1s-1, kd 1.647 1/s",4.75
same,pKD,"PRVABC59, Concentration 10.0 uM, Immobilization level 12000.0 pg/mm2, Rmax 38.0 pg/mm2, ka 56274.373 M-1s-1, kd 0.881 1/s",4.8
same,pKD,"PRVABC59, Concentration 10.0 uM, Immobilization level 13000.0 pg/mm2, Rmax 28.0 pg/mm2, ka 92341.007 M-1s-1, kd 1.18 1/s",4.89
COCCCN1Cc2ccc(NC(=O)c3cc(Cl)cc4[nH]ncc34)cc2C1,pKD,"PRVABC59, Concentration 10.0 uM, Immobilization level 3900.0 pg/mm2, Rmax 42.0 pg/mm2, ka 388632.967 M-1s-1, kd 5.459 1/s",4.85
same,pKD,"PRVABC59, Concentration 10.0 uM, Immobilization level 4900.0 pg/mm2, Rmax 39.0 pg/mm2, ka 367718.358 M-1s-1, kd 4.612 1/s",4.9
same,pKD,"PRVABC59, Concentration 10.0 uM, Immobilization level 5500.0 pg/mm2, Rmax 38.0 pg/mm2, ka 400996.136 M-1s-1, kd 4.84 1/s",4.92
same,pKD,"PRVABC59, Concentration 10.0 uM, Immobilization level 10000.0 pg/mm2, Rmax 39.0 pg/mm2, ka 289414.732 M-1s-1, kd 5.077 1/s",4.76
same,pKD,"PRVABC59, Concentration 10.0 uM, Immobilization level 12000.0 pg/mm2, Rmax 59.0 pg/mm2, ka 250455.768 M-1s-1, kd 3.882 1/s",4.81
same,pKD,"PRVABC59, Concentration 10.0 uM, Immobilization level 13000.0 pg/mm2, Rmax 33.0 pg/mm2, ka 234107.52 M-1s-1, kd 2.737 1/s",4.93
Cc1ncc(Br)cc1C(=O)Nc1ccc2c(c1)CNC2,pKD,"PRVABC59, Concentration 10.0 uM, Immobilization level 3900.0 pg/mm2, Rmax 35.0 pg/mm2, ka 305396.759 M-1s-1, kd 1.511 1/s",5.3
same,pKD,"PRVABC59, Concentration 10.0 uM, Immobilization level 4900.0 pg/mm2, Rmax 50.0 pg/mm2, ka 284203.309 M-1s-1, kd 1.434 1/s",5.3
same,pKD,"PRVABC59, Concentration 10.0 uM, Immobilization level 5500.0 pg/mm2, Rmax 66.0 pg/mm2, ka 223031.106 M-1s-1, kd 1.457 1/s",5.18
same,pKD,"PRVABC59, Concentration 10.0 uM, Immobilization level 12000.0 pg/mm2, Rmax 11.0 pg/mm2, ka 147874.405 M-1s-1, kd 1.474 1/s",5
same,pKD,"PRVABC59, Concentration 10.0 uM, Immobilization level 13000.0 pg/mm2, ka 192202.373 M-1s-1, kd 1.118 1/s",5.24
O=C(Nc1ccc2c(c1)CCNCC2)c1cc(Cl)cc2[nH]ncc12,pKD,"PRVABC59, Concentration 10.0 uM, Immobilization level 3900.0 pg/mm2, Rmax 28.0 pg/mm2, ka 176787.489 M-1s-1, kd 0.385 1/s",5.66
same,pKD,"PRVABC59, Concentration 10.0 uM, Immobilization level 4900.0 pg/mm2, Rmax 58.0 pg/mm2, ka 81779.894 M-1s-1, kd 0.366 1/s",5.35
same,pKD,"PRVABC59, Concentration 10.0 uM, Immobilization level 5500.0 pg/mm2, Rmax 55.0 pg/mm2, ka 98394.506 M-1s-1, kd 0.363 1/s",5.43
same,pKD,"PRVABC59, Concentration 10.0 uM, Immobilization level 10000.0 pg/mm2, Rmax 51.0 pg/mm2, ka 117713.558 M-1s-1, kd 0.472 1/s",5.4
same,pKD,"PRVABC59, Concentration 10.0 uM, Immobilization level 12000.0 pg/mm2, Rmax 47.0 pg/mm2, ka 102680.383 M-1s-1, kd 0.29 1/s",5.55
same,pKD,"PRVABC59, Concentration 10.0 uM, Immobilization level 13000.0 pg/mm2, Rmax 85.0 pg/mm2, ka 77805.794 M-1s-1, kd 0.391 1/s",5.3
N[C@H]1CCc2ccc(NC(=O)c3cc(Cl)cc4[nH]ncc34)cc21,pKD,"PRVABC59, Concentration 10.0 uM, Immobilization level 3900.0 pg/mm2, Rmax 29.0 pg/mm2, ka 348858.596 M-1s-1, kd 0.945 1/s",5.57
same,pKD,"PRVABC59, Concentration 10.0 uM, Immobilization level 4900.0 pg/mm2, Rmax 45.0 pg/mm2, ka 214378.611 M-1s-1, kd 0.858 1/s",5.4
same,pKD,"PRVABC59, Concentration 10.0 uM, Immobilization level 5500.0 pg/mm2, Rmax 42.0 pg/mm2, ka 277409.149 M-1s-1, kd 0.816 1/s",5.53
same,pKD,"PRVABC59, Concentration 10.0 uM, Immobilization level 10000.0 pg/mm2, Rmax 43.0 pg/mm2, ka 267738.182 M-1s-1, kd 1.043 1/s",5.41
same,pKD,"PRVABC59, Concentration 10.0 uM, Immobilization level 12000.0 pg/mm2, Rmax 61.0 pg/mm2, ka 230496.11 M-1s-1, kd 0.784 1/s",5.47
same,pKD,"PRVABC59, Concentration 10.0 uM, Immobilization level 13000.0 pg/mm2, Rmax 48.0 pg/mm2, ka 351322.313 M-1s-1, kd 0.852 1/s",5.62
O=C(Nc1ccc2c(c1)CNC2)c1cc(Br)cc2[nH]ncc12,pKD,"PRVABC59, Concentration 10.0 uM, Immobilization level 3900.0 pg/mm2, Rmax 38.0 pg/mm2, ka 289981.015 M-1s-1, kd 0.089 1/s",6.51
same,pKD,"PRVABC59, Concentration 10.0 uM, Immobilization level 4900.0 pg/mm2, Rmax 58.0 pg/mm2, ka 168121.167 M-1s-1, kd 0.102 1/s",6.21
same,pKD,"PRVABC59, Concentration 10.0 uM, Immobilization level 5500.0 pg/mm2, Rmax 62.0 pg/mm2, ka 169991.939 M-1s-1, kd 0.118 1/s",6.16
same,pKD,"PRVABC59, Concentration 10.0 uM, Immobilization level 10000.0 pg/mm2, Rmax 73.0 pg/mm2, ka 76775.421 M-1s-1, kd 0.125 1/s",5.79
same,pKD,"PRVABC59, Concentration 10.0 uM, Immobilization level 12000.0 pg/mm2, Rmax 147.0 pg/mm2, ka 18302.495 M-1s-1, kd 0.037 1/s",5.69
same,pKD,"PRVABC59, Concentration 10.0 uM, Immobilization level 13000.0 pg/mm2, Rmax 120.0 pg/mm2, ka 46201.966 M-1s-1, kd 0.079 1/s",5.76
N#Cc1cc(C(=O)Nc2ccc3c(c2)CNC3)cc(C(F)(F)F)c1,pKD,"PRVABC59, Concentration 1.0 uM, Immobilization level 3900.0 pg/mm2, Rmax 43.0 pg/mm2, ka 266866.495 M-1s-1, kd 1.179 1/s",5.36
same,pKD,"PRVABC59, Concentration 10.0 uM, Immobilization level 4900.0 pg/mm2, Rmax 32.0 pg/mm2, ka 534169.763 M-1s-1, kd 0.781 1/s",5.84
same,pKD,"PRVABC59, Concentration 10.0 uM, Immobilization level 5500.0 pg/mm2, Rmax 33.0 pg/mm2, ka 604018.636 M-1s-1, kd 0.866 1/s",5.84
same,pKD,"PRVABC59, Concentration 10.0 uM, Immobilization level 10000.0 pg/mm2, Rmax 37.0 pg/mm2, ka 362843.113 M-1s-1, kd 0.996 1/s",5.56
same,pKD,"PRVABC59, Concentration 10.0 uM, Immobilization level 12000.0 pg/mm2, Rmax 65.0 pg/mm2, ka 232125.016 M-1s-1, kd 0.861 1/s",5.43
same,pKD,"PRVABC59, Concentration 10.0 uM, Immobilization level 13000.0 pg/mm2, Rmax 45.0 pg/mm2, ka 383567.228 M-1s-1, kd 0.798 1/s",5.68
CC(C)(C)c1ccc(Cl)cc1C(=O)Nc1ccc2c(c1)CNC2,pKD,"PRVABC59, Concentration 10.0 uM, Immobilization level 10000.0 pg/mm2, Rmax 29.0 pg/mm2, ka 451041.562 M-1s-1, kd 5.162 1/s",4.94
same,pKD,"PRVABC59, Concentration 10.0 uM, Immobilization level 12000.0 pg/mm2, Rmax 32.0 pg/mm2, ka 233803.873 M-1s-1, kd 2.593 1/s",4.96
same,pKD,"PRVABC59, Concentration 10.0 uM, Immobilization level 13000.0 pg/mm2, Rmax 24.0 pg/mm2, ka 278548.314 M-1s-1, kd 2.759 1/s",5
